Compound activity (PubChem)
NS1 inh: influenza NS1 inhibition | Potency, µM (titrated, usually from 46.1 µM), for the others: top-dose activity, positive = more growth | 270,000 compounds, 0.4% hits; calls by dose curve; note: actives are rising curves; nearly all actives have a fitted effect of over 50% in size
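Growth recovery, yeast-based: influenza A NS1 expressed in S. cerevisiae causes slow growth, and suppressors are detected by OD600. The parent strain without NS1 is used as positive control.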
Sm TGR inh: S. mansoni TGR enzyme inhibition; purified TGR, DTNB reduction, TNB absorbance 405 nm; Q962Y6; 360,000 compounds, 3% hits; Potency, µM (highest dose often 114 µM), for the others: top-dose activity change, negative = inhibition, usual class: inhibitors; AID 485364; note: % is set by controls: 0 for no effect and ±100 for the full control effect; nearly all actives have a fitted effect of over 60% in size
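First, TGR (20 nM dispensed) and NADPH were mixed with compound. Second, a 15 min room-temperature incubation followed. Third, further NADPH and then DTNB were added to start the reaction. Finally, TNB absorbance was monitored kinetically.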
Pf growth 48h: P. falciparum growth inhibition at 48 hours (one generation); P. falciparum luciferase growth in erythrocytes, 48 h; Potency, µM (doses to about 28.7 µM), without a hit: at the top dose activity change, negative = inhibition, hits mostly inhibitors; 310,000 compounds, 5.9% hits; note: % is set by controls: 0 for no effect and ±100 for the full control effect
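A one-generation exposure of luciferase-tagged malaria parasites in RPMI 1640/Albumax erythrocyte culture, 37 C and 5% CO2. Inhibition is inferred from decreased luminescence after adding detection reagent.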
AMA1 RON2 block: disrupts binding of P. falciparum AMA1 to RON2; AlphaScreen AMA1-biotinylated RON2 peptide binding; Potency, µM (highest dose often 58.2 µM), for inactives: at the top dose activity change, negative = inhibition, most hits filed as inhibitors; 360,000 compounds, 0.2% hits; AID 720542;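 note: 0% = vehicle wells and -100% = peptide control; nearly all actives have a fitted effect of over 45% in size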
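AMA1 (3D7) with his tag at 25 nM final met compounds first, then biotinylated RON2 peptide at 25 nM; detection used donor plus acceptor beads, 10 µg/mL apiece, read by AlphaScreen after 30 min at room temperature.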
Pf growth 96h: P. falciparum growth inhibition at 96 hours. Potency, µM (top dose mostly 28.7 µM), without a hit: at the highest dose activity change, negative = inhibition, most hits filed as inhibitors. 320,000 compounds, 6.9% hits. P. falciparum luciferase reporter growth, 96 h. AID 504834; note: % is set by controls: 0 for no effect and ±100 for the full control effect
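Delayed-death screen, second-generation endpoint: infected erythrocytes, 2% hematocrit, 0.05% parasitemia final; 96 hours at 37 C, 5% CO2; luciferase detection reagent; luminescence decrease equals reduced growth.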
The depositor's hits bear a star; u = inconclusive; x = no result shown; [ ] = dose if it differs, or a comment. An excerpt weighted towards active compounds, which were near 11% of everything screened. Unless noted, calls come from the whole dose curve; as a rule, active = well fitted curve in the direction sought with a large enough effect; inconclusive = small, poorly fitted or top-dose-only effect, or another doubt; inactive = no such curve, though single readings can be large; an effect the other way counts as inactive or inconclusive. Potency is the fitted concentration of half-maximal effect.

SMILES	NS1 inh	Sm TGR inh	Pf growth 48h	AMA1 RON2 block	Pf growth 96h
COc1ccc(-n2c(CCc3ccccc3)nnc2SCC(=O)NCc2ccccc2)cc1	-0.1%	6.9%	x	-15.5%	10.4µM*
COc1ccc(-n2nnnc2SCC(=O)Nc2c(C)n[nH]c2C)cc1	x	x	x	16.1%	x
CC1(C)O[C@@H]2C[C@H]3[C@@H]4CCC5=CC(=O)CC[C@]5(C)[C@@]4(F)[C@@H](O)C[C@]3(C)[C@]2(C(=O)CCl)O1	x	-8.0%	2.62µM*	14.2%	3.29µM*
COc1cc(/C=N/NC(=O)c2ccc(O)cc2)ccc1OCC(=O)Nc1cccc([N+](=O)[O-])c1	-3.7%	-15.1%	22.5%	-12.0%	10.4µM*
Cc1cccc(-c2nc(CCNC(=O)c3ccccc3Br)cs2)c1	x	4.9%	x	x	x
CS(=O)(=O)Cc1nc2ccccc2oc1=O	-162.2%	u	u	-25.9%	6.57µM*
Cc1cccc(-n2nc3c(c2NC(=O)c2ccco2)CSC3)c1C	u	44.7µM*	u	-11.4%	40.1%
CCn1c(CNC(=O)Cc2ccc(OC)cc2)nnc1SCC(=O)c1ccccc1	-1.1%	31.6µM*	12.6%	-10.7%	-5.4%
CC(Nc1nc(-c2ccncc2)nc2ccccc12)c1ccccc1 (stereo not given)	-2.9%	-5.0%	5.22µM*	-3.3%	4.65µM*
CNC(=O)CSc1nnc(-c2ccc(S(=O)(=O)N3CCCC3)cc2)n1-c1cccc(C)c1C	-3.6%	-9.2%	u	0.7%	-10.3%
CC(CC1CC(C)(C)OC1=O)C(=O)Nc1ccc([N+](=O)[O-])cc1 (stereo not given)	-2.1%	-12.3%	u	-6.7%	1.65µM*
CCC[C@@H](O)c1cc2cc(OC)c(OC)cc2c(=O)o1	x	-10.1%	-0.1%	12.9%	2.62µM*
COc1cc(NC(=O)c2cnc(NCc3ccccc3)nc2C)cc(OC)c1OC	-1.2%	-2.5%	u	13.5%	11.4%
COc1cc(C(C(=O)NCC2CCCO2)N(C(=O)Cn2nnc3ccccc32)c2ccc(C(C)=O)cc2)ccc1O (stereo not given)	-6.1%	u	6.4%	-7.2%	u
COc1ccc(CNC(=O)C2(CC3CC(c4ccccc4)=NO3)CCN(C(=O)CCCCCBr)CC2)cc1 (stereo not given)	x	x	x	-11.4%	x
CCOc1ccc(OCCSc2nc(-c3ccccc3)cc(=O)[nH]2)cc1	2.9%	-0.2%	-2.5%	-0.7%	54.7%
Cc1ccc(NC(=O)c2sc3ncn(CC(=O)N4CCOCC4)c(=O)c3c2C)c(Br)c1	8.4%	-10.2%	17.8%	-2.7%	11.7µM*
O=[N+]([O-])c1ccc2nc(NCCCO)nc(-c3ccccc3)c2c1	-4.3%	-0.8%	u	-6.2%	11.7µM*
O=C(O)c1cc([N+](=O)[O-])c(Sc2nc3ccccc3[nH]2)c([N+](=O)[O-])c1	6.9%	1.78µM*	x	-0.9%	338.3%
Cc1ccccc1OCC(O)CN1CCN(CC(O)COc2ccccc2C)CC1 (stereo not given)	x	3.8%	u	-6.5%	1.47µM*
COc1ccc(C(=O)NCC(c2ccco2)S(=O)(=O)c2cccs2)cc1OC (stereo not given)	x	1.26µM*	x	x	x
CCOc1ccc(NC(=O)N2CCN(c3nnc(C)c4c(C)n(-c5ccccc5)nc34)CC2)cc1	x	2.0%	x	x	x
O=C(NCc1ccc(F)cc1)c1c2c(nc3ccccc13)CCC2	x	-30.5%	0.2%	4.2%	18.5%
CCn1c(Sc2nc(C)nc3scc(-c4cccs4)c23)n[nH]c1=O	-215.2%	0.0%	u	-4.6%	7.38µM*
COC(=O)c1cc2c(C)c(C)c3ccccn3c-2c1C(=O)OC	5.1%	-15.4%	x	-4.5%	13.1µM*
Cc1ccc(Cl)cc1N1CCN(C(=O)c2cc3c(=O)[nH]c4ccccc4c3n2C)CC1	12.8%	5.8%	u	5.8%	9.28µM*
CCn1c(SCC(=O)NCc2ccccc2)nc2nc3c(cc2c1=O)CCCC3	-3.2%	4.5%	-19.7%	8.2%	u
Cc1c(C)n2c(SCC(=O)Nc3cccc4ccccc34)nnc2[nH]c1=O	x	4.3%	11.7µM*	-2.6%	u
CCc1ccc(OCC2c3cc(OC)c(OC)cc3CCN2C(=S)NCCOC)cc1 (stereo not given)	4.5%	6.6%	u	-27.0%	10.4µM*
